# From the supplement of paper PMC11732987, “Enantioselective OTUD7B fragment discovery through chemoproteomics screening and high-throughput optimisation” (Communications Chemistry, 2025)
# A number with no mark means an inactive call.
# Columns and labels:
# Test in all cases: log2 ratio of Biotin-Ahx-Ub-VS probe labelling (compound/DMSO); higher = less target engagement, active = hit call of the paper (q ≤ 0.05, log2 ratio ≤ -1)
# Conditions in all cases: treatment time: 3 h
# [1] = compound: CCC1N(CCc2sccc12)C(=O)CCl
# Outline: (§1)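 DUBs in HEK293T lysate were labelled with Biotin-Ahx-Ub-VS (0.5 µM final, 1 h) after a 3 h treatment with compound at 50 or 200 µM or with DMSO, done in triplicate on 495 µg of lysate per sample. NeutrAvidin-enriched proteins were digested with LysC and trypsin and run by diaPASEF LC-MS/MS. Median-normalised label-free quantities gave average base-two log ratios of compound to DMSO by unpaired t-test, restricted to proteins with at least 2 unique peptides.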
# [2] = compound: CN1c2ccccc2C(CS1(=O)=O)NC(=O)CCl
# Outline: as §1
# [3] = compound: Cl.ClCC(=O)N1CCc2ncncc2C1
# Outline: as §1
# [4] = compound: Cl.Cn1ncc2C(CCCc12)NC(=O)CCl
# Outline: as §1
# [5] = compound: ClCC(=O)NC1CCOc2ccccc12
# Outline: as §1
# [6] = compound: ClCC(=O)NC1CCCc2ccccc12
# Outline: (§2)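 Values are average ratios of compound to vehicle from an unpaired t-test, limited to proteins with at least two unique peptides. HEK293T lysate (495 µg per sample, in Tris/CHAPS/IGEPAL buffer with protease inhibitors) was exposed in triplicate to a concentration series of compound or to vehicle for 3 h, then to Biotin-Ahx-Ub-VS at 0.5 µM final for 1 h. Labelled deubiquitinases were enriched on NeutrAvidin, digested with LysC and trypsin, and analysed by diaPASEF LC-MS/MS. Ratios are given on a log2 scale from Spectronaut label-free protein quantities normalised to the global median.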
# [7] = compound: ClCC(=O)N[C@@H]1CCCc2ccccc12
# Outline: as §2
# [8] = compound: ClCC(=O)N[C@H]1CCCc2ccccc12
# Outline: as §2
# [9] = compound: CCC1N(CCc2cc(OC)c(Cl)cc12)C(=O)CCl
# Outline: as §1
# [10] = compound: CCCC1N(CCc2cc(OC)c(OC)cc12)C(=O)CCl
# Outline: as §1
# [11] = compound: CN(Cc1cccc(Br)c1)C(=O)CCl
# Outline: as §1
# [12] = compound: CN(Cc1cccc(OCc2ccccc2C)c1)C(=O)CCl
# Outline: as §1
# [13] = compound: CN(Cc1ccccc1)C(=O)CCl
# Outline: as §1
# [14] = compound: COc1ccc(CN(C)C(=O)CCl)cc1
# Outline: as §1
# [15] = compound: COc1cccc(CN(CCCc2ccccc2)C(=O)CCl)c1
# Outline: as §1
# [16] = compound: ClCC(=O)N1CCc2cc(Cl)c(Cl)cc2C1
# Outline: as §1
# [17] = compound: ClCC(=O)N1CCc2nc(ncc2C1)-c1ccccc1
# Outline: as §1
# [18] = compound: ClCC(=O)N1CCc2nocc2C1
# Outline: as §1
# [19] = compound: ClCC(=O)N1CCc2scc(Br)c2C1
# Outline: as §1
# [20] = compound: ClCC(=O)NC(C1CCCC1)c1cccs1
# Outline: as §1
# Chain of UniProt O75317 (O75317 whole entry): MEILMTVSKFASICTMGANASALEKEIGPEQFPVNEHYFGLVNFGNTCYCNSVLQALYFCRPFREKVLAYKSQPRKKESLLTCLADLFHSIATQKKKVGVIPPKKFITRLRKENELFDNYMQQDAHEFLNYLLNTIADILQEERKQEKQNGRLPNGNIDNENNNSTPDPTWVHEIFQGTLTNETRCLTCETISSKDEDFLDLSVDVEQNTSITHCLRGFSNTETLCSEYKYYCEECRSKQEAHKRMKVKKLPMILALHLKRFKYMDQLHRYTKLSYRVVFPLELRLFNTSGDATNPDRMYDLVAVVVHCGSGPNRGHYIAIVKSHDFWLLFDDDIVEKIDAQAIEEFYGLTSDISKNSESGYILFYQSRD
target,measurement,setting,value
USP12 (UniProt O75317),log2 ratio of Biotin-Ahx-Ub-VS probe labelling,[1]; compound concentration: 50uM,-0.336
same,log2 ratio of Biotin-Ahx-Ub-VS probe labelling,[1]; compound concentration: 200uM,-0.364
same,log2 ratio of Biotin-Ahx-Ub-VS probe labelling,[2]; compound concentration: 50uM,-0.67
same,log2 ratio of Biotin-Ahx-Ub-VS probe labelling,[2]; compound concentration: 200uM,-0.285
same,log2 ratio of Biotin-Ahx-Ub-VS probe labelling,[3]; compound concentration: 50uM,-0.414
same,log2 ratio of Biotin-Ahx-Ub-VS probe labelling,[3]; compound concentration: 200uM,0.0587
same,log2 ratio of Biotin-Ahx-Ub-VS probe labelling,[4]; compound concentration: 50uM,0.232
same,log2 ratio of Biotin-Ahx-Ub-VS probe labelling,[4]; compound concentration: 200uM,0.133
same,log2 ratio of Biotin-Ahx-Ub-VS probe labelling,[5]; compound concentration: 50uM,-0.0656
same,log2 ratio of Biotin-Ahx-Ub-VS probe labelling,[5]; compound concentration: 200uM,-0.128
same,log2 ratio of Biotin-Ahx-Ub-VS probe labelling,[6]; compound concentration: 0.78uM,-0.261
same,log2 ratio of Biotin-Ahx-Ub-VS probe labelling,[6]; compound concentration: 1.56uM,-0.455
same,log2 ratio of Biotin-Ahx-Ub-VS probe labelling,[6]; compound concentration: 3.13uM,-0.802
same,log2 ratio of Biotin-Ahx-Ub-VS probe labelling,[6]; compound concentration: 6.25uM,-0.549
same,log2 ratio of Biotin-Ahx-Ub-VS probe labelling,[6]; compound concentration: 12.5uM,-0.298
same,log2 ratio of Biotin-Ahx-Ub-VS probe labelling,[6]; compound concentration: 25uM,-0.852
same,log2 ratio of Biotin-Ahx-Ub-VS probe labelling,[6]; compound concentration: 50uM,-0.524
same,log2 ratio of Biotin-Ahx-Ub-VS probe labelling,[6]; compound concentration: 100uM,-0.285
same,log2 ratio of Biotin-Ahx-Ub-VS probe labelling,[6]; compound concentration: 200uM,-0.69
same,log2 ratio of Biotin-Ahx-Ub-VS probe labelling,[7]; compound concentration: 0.78uM,-0.131
same,log2 ratio of Biotin-Ahx-Ub-VS probe labelling,[7]; compound concentration: 1.56uM,0.0424
same,log2 ratio of Biotin-Ahx-Ub-VS probe labelling,[7]; compound concentration: 3.13uM,0.272
same,log2 ratio of Biotin-Ahx-Ub-VS probe labelling,[7]; compound concentration: 6.25uM,0.0447
same,log2 ratio of Biotin-Ahx-Ub-VS probe labelling,[7]; compound concentration: 12.5uM,-0.0347
same,log2 ratio of Biotin-Ahx-Ub-VS probe labelling,[7]; compound concentration: 25uM,-0.263
same,log2 ratio of Biotin-Ahx-Ub-VS probe labelling,[7]; compound concentration: 50uM,-0.715
same,log2 ratio of Biotin-Ahx-Ub-VS probe labelling,[7]; compound concentration: 100uM,-0.0609
same,log2 ratio of Biotin-Ahx-Ub-VS probe labelling,[7]; compound concentration: 200uM,-0.175
same,log2 ratio of Biotin-Ahx-Ub-VS probe labelling,[8]; compound concentration: 0.78uM,-0.247
same,log2 ratio of Biotin-Ahx-Ub-VS probe labelling,[8]; compound concentration: 1.56uM,-0.665
same,log2 ratio of Biotin-Ahx-Ub-VS probe labelling,[8]; compound concentration: 3.13uM,0.0603
same,log2 ratio of Biotin-Ahx-Ub-VS probe labelling,[8]; compound concentration: 6.25uM,0.103
same,log2 ratio of Biotin-Ahx-Ub-VS probe labelling,[8]; compound concentration: 12.5uM,-0.0251
same,log2 ratio of Biotin-Ahx-Ub-VS probe labelling,[8]; compound concentration: 25uM,-0.184
same,log2 ratio of Biotin-Ahx-Ub-VS probe labelling,[8]; compound concentration: 50uM,-0.474
same,log2 ratio of Biotin-Ahx-Ub-VS probe labelling,[8]; compound concentration: 100uM,-0.242
same,log2 ratio of Biotin-Ahx-Ub-VS probe labelling,[8]; compound concentration: 200uM,-0.748
same,log2 ratio of Biotin-Ahx-Ub-VS probe labelling,[9]; compound concentration: 50uM,-0.0261
same,log2 ratio of Biotin-Ahx-Ub-VS probe labelling,[9]; compound concentration: 200uM,-0.904
same,log2 ratio of Biotin-Ahx-Ub-VS probe labelling,[10]; compound concentration: 50uM,-0.303
same,log2 ratio of Biotin-Ahx-Ub-VS probe labelling,[10]; compound concentration: 200uM,-0.368
same,log2 ratio of Biotin-Ahx-Ub-VS probe labelling,[11]; compound concentration: 50uM,-0.144
same,log2 ratio of Biotin-Ahx-Ub-VS probe labelling,[11]; compound concentration: 200uM,-0.188
same,log2 ratio of Biotin-Ahx-Ub-VS probe labelling,[12]; compound concentration: 50uM,-0.484
same,log2 ratio of Biotin-Ahx-Ub-VS probe labelling,[12]; compound concentration: 200uM,-0.602
same,log2 ratio of Biotin-Ahx-Ub-VS probe labelling,[13]; compound concentration: 50uM,-0.0519
same,log2 ratio of Biotin-Ahx-Ub-VS probe labelling,[13]; compound concentration: 200uM,-0.89
same,log2 ratio of Biotin-Ahx-Ub-VS probe labelling,[14]; compound concentration: 50uM,-0.0378
same,log2 ratio of Biotin-Ahx-Ub-VS probe labelling,[14]; compound concentration: 200uM,-0.439
same,log2 ratio of Biotin-Ahx-Ub-VS probe labelling,[15]; compound concentration: 50uM,-0.477
same,log2 ratio of Biotin-Ahx-Ub-VS probe labelling,[15]; compound concentration: 200uM,-0.852
same,log2 ratio of Biotin-Ahx-Ub-VS probe labelling,[16]; compound concentration: 50uM,-0.202
same,log2 ratio of Biotin-Ahx-Ub-VS probe labelling,[16]; compound concentration: 200uM,-2.18 (active)
same,log2 ratio of Biotin-Ahx-Ub-VS probe labelling,[17]; compound concentration: 50uM,0.154
same,log2 ratio of Biotin-Ahx-Ub-VS probe labelling,[17]; compound concentration: 200uM,-0.813
same,log2 ratio of Biotin-Ahx-Ub-VS probe labelling,[18]; compound concentration: 50uM,-0.195
same,log2 ratio of Biotin-Ahx-Ub-VS probe labelling,[18]; compound concentration: 200uM,-0.415
same,log2 ratio of Biotin-Ahx-Ub-VS probe labelling,[19]; compound concentration: 50uM,0.0837
same,log2 ratio of Biotin-Ahx-Ub-VS probe labelling,[19]; compound concentration: 200uM,-0.475
same,log2 ratio of Biotin-Ahx-Ub-VS probe labelling,[20]; compound concentration: 50uM,0.0281
same,log2 ratio of Biotin-Ahx-Ub-VS probe labelling,[20]; compound concentration: 200uM,-0.0926
